Assay results: PubChem BioAssay (Tox21)
Results filed as inconclusive are left out. The source made the active and inactive calls. Unless noted, the call rests on the fitted dose curve.

How the values were obtained:
[1] = qHTS assay to identify small molecule agonists of the peroxisome proliferator-activated receptor delta (PPARd) signaling pathway - cell viability counter screen (AID 743211; active means well fitted curve in the direction sought with a large enough effect in the repeat runs; an effect the other way counts as inactive or inconclusive; further: on the % scale 0 is the no-effect control and ±100 the full control effect; nearly all actives have a fitted effect of over 55% in size)
Summary of the method: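 Luminescent ATP viability assay (CellTiter-Glo, 30 min RT) in UAS-bla HEK293H cells carrying the PPAR delta reporter construct, 3000 cells/well, after a 17 h compound treatment at 37 C.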

[2] = target: Peroxisome proliferator-activated receptor delta (Homo sapiens) (UniProt Q03181); test: qHTS assay to identify small molecule agonists of the peroxisome proliferator-activated receptor delta (PPARd) signaling pathway (AID 743212);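 further: HEK293H cells with PPARd UAS beta-lactamase reporter GeneBLAzer system; on the % scale 0 is the no-effect control and ±100 the full control effect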
Summary of the method: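 Steps: seed PPARd-bla HEK293H cells; incubate 5 h, 37 C, 5% CO2; add compounds in DMSO; incubate, 37 C; add LiveBLAzer B/G FRET substrate; hold 2 h at room temperature; measure fluorescence.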

[3] = target: Peroxisome proliferator-activated receptor delta (Homo sapiens) (UniProt Q03181); test: qHTS assay to identify small molecule antagonists of the peroxisome proliferator-activated receptor delta (PPARd) signaling pathway (AID 743215; active means well fitted inhibition curve with a large enough effect in the signal ratio in the repeat runs, not every such curve was filed as active; the % refers to the signal ratio;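 further: cells stimulated with agonist L165041 at 300 nM final during compound exposure; series mostly up to about 62 µM; on the % scale 0 is the no-effect control and ±100 the full control effect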)
Summary of the method: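 Screen format: qHTS, antagonist mode. HEK293H PPARd-bla cells received compound and 300 nM L165041 (final), 17 h, 37 C. Beta-lactamase detected via FRET substrate fluorescence, 2 h, room temperature.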

[4] = qHTS assay to identify small molecule antagonists of the farnesoid-X-receptor (FXR) signaling pathway - cell viability counter screen (AID 743221; active means well fitted cell-killing curve with a large enough effect in the repeat runs, not every such curve was filed as active; further: on the % scale 0 is the no-effect control and ±100 the full control effect; nearly all actives have a fitted effect of over 50% in size)
Summary of the method: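 In GeneBLAzer FXR-UAS-bla HEK 293T cells stimulated with 50 uM chenodeoxycholic acid (final), compounds acted for 16 h at 37 C. Viability was assessed afterwards by CellTiter-Glo luminescence.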

[5] = qHTS assay to identify small molecule agonists of the vitamin D receptor (VDR) signaling pathway - cell viability counter screen (AID 743224; active means well fitted curve in the direction sought with a large enough effect in the repeat runs; an effect the other way counts as inactive or inconclusive; further: series mostly up to about 63 µM; on the % scale 0 is the no-effect control and ±100 the full control effect; nearly all actives have a fitted effect of over 50% in size)
Summary of the method: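 Counter screen for cytotoxicity: VDR-bla cells at 2,000 cells/well, 16 h compound exposure, then CellTiter-Glo luminescence after the beta-lactamase measurement.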

[6] = qHTS assay to identify small molecule antagonists of the vitamin D receptor (VDR) signaling pathway - cell viability counter screen (AID 743225; active means well fitted curve in the direction sought with a large enough effect in the repeat runs; an effect the other way counts as inactive or inconclusive; further: on the % scale 0 is the no-effect control and ±100 the full control effect; nearly all actives have a fitted effect of over 50% in size)
Summary of the method: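 Luminescent cell viability (CellTiter-Glo) in VDR-bla HEK 293T cells after 16 h compound exposure at 37C in the presence of 3 nM final 1-alpha,25-dihydroxy vitamin D3.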

[7] = qHTS assay to identify small molecule agonists of the NFkB signaling pathway - cell viability counter screen (AID 1159515); further: series mostly up to about 61 µM; on the % scale 0 is the no-effect control and ±100 the full control effect; nearly all actives have a fitted effect of over 55% in size
Summary of the method: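 Counter screen run alongside the NFkB-bla agonist assay: ME-180 reporter cells exposed to compounds for 5 hr, then lysed with CellTiter-Glo in the same wells. Luminescence, read after 30 min, reflects viable cells.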

[8] = qHTS assay to identify small molecule agonists of the endoplasmic reticulum stress response signaling pathway (AID 1159516; active means well fitted activation curve with a large enough effect in the signal ratio in the repeat runs, not every such curve was filed as active; the % refers to the signal ratio; further: on the % scale 0 is the no-effect control and ±100 the full control effect)
Summary of the method: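 For this screen, HeLa cells stably carrying beta-lactamase under the ER stress response element received test compounds, positive controls or DMSO for 5 hr at 37 C; B/G FRET substrate was then added and dual-wavelength emission recorded.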

[9] = qHTS assay to identify small molecule agonists of the endoplasmic reticulum stress response signaling pathway - cell viability counter screen (AID 1159517); further: series mostly up to about 61 µM; on the % scale 0 is the no-effect control and ±100 the full control effect; nearly all actives have a fitted effect of over 50% in size
Summary of the method: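 After overnight attachment, ESRE-bla HeLa cells were treated with Tox21 library compounds for 5 hr. CellTiter-Glo luminescence, read 30 min post-addition at room temperature, reported viability.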

[10] = qHTS assay to identify small molecule antagonists of the retinoid-related orphan receptor gamma (ROR-gamma) signaling pathway - cell viability counter screen (AID 1159520; active means well fitted curve in the direction sought with a large enough effect in the repeat runs; an effect the other way counts as inactive or inconclusive)
Summary of the method: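 Cytotoxicity was read from cellular ATP (CellTiter-Glo luminescence) after 16 hr at 37 C with 1 uM doxycycline induction. The inducer was added 2 hr after compound transfer to Tet-on ROR gamma CHO cells.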

[11] = target: Nuclear receptor ROR-gamma (Homo sapiens) (UniProt P51449); test: qHTS assay to identify small molecule antagonists of the retinoid-related orphan receptor gamma (ROR-gamma) signaling pathway (AID 1159521; active means well fitted curve in the direction sought with a large enough effect in the repeat runs; an effect the other way counts as inactive or inconclusive)
Summary of the method: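 CHO cells expressing RORγ under a TET-on promoter, luciferase under RORE control. Dox 1 uM final, 16 h; compounds added 2 h prior. Luminescence decrease measured.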

[12] = qHTS assay to identify small molecule agonists of the AP-1 signaling pathway - cell viability counter screen (AID 1159525); further: nearly all actives have a fitted effect of over 55% in size
Summary of the method: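 Intracellular ATP by Cell Titer Glo luminescence (30 min, RT) in the same ME-180 AP-1-bla wells after the 5 h compound exposure at 37 °C. Normalised to tetra n-octyl ammonium bromide and DMSO controls.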

[13] = qHTS assay to identify small molecule agonists of the AP-1 signaling pathway (AID 1159526); further: on the % scale 0 is the no-effect control and ±100 the full control effect
[14] = target: Retinoic acid receptor RXR-alpha (Homo sapiens) (UniProt P19793); test: qHTS assay to identify small molecule agonists of the RXR signaling pathway (AID 1159527); further: on the % scale 0 is the no-effect control and ±100 the full control effect; nearly all actives have a fitted effect of over 35% in size
Summary of the method: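 Beta-lactamase reporter assay, agonist format. Engineered HEK 293T line, charcoal-stripped FBS at 2%, overnight (16 hr) exposure, fluorescence at 460 and 530 nm after 405 nm excitation.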

[15] = qHTS assay to identify small molecule antagonists of the peroxisome proliferator-activated receptor delta (PPARd) signaling pathway - cell viability counter screen (AID 743213; active means well fitted curve in the direction sought with a large enough effect in the repeat runs; an effect the other way counts as inactive or inconclusive)
Summary of the method: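 HEK293H cells with the PPARd UAS-bla reporter, co-treated 17 h at 37 C with compounds and L165041 (300 nM final), were lysed with CellTiter-Glo. Luminescence indicated viable cell content.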

[16] = qHTS assay to identify small molecule agonists of the farnesoid-X-receptor (FXR) signaling pathway - cell viability counter screen (AID 743218; active means well fitted curve in the direction sought with a large enough effect in the repeat runs; an effect the other way counts as inactive or inconclusive; further: on the % scale 0 is the no-effect control and ±100 the full control effect; nearly all actives have a fitted effect of over 45% in size)
Summary of the method: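 Same-well cytotoxicity check on FXR-UAS-bla HEK 293T cells: 5 h attachment, 16 h compound at 37 C, CellTiter-Glo luminescence read at room temperature after 30 min.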

[17] = target: Vitamin D3 receptor (Homo sapiens) (UniProt P11473); test: qHTS assay to identify small molecule agonists of the vitamin D receptor (VDR) signaling pathway (AID 743222); further: on the % scale 0 is the no-effect control and ±100 the full control effect
Summary of the method: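 Using LiveBLAzer B/G FRET detection, agonism was scored in VDR-bla cells exposed overnight (16 h, 37C) to DMSO-dissolved compounds; substrate incubation was 2 h at room temperature.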

[18] = target: Vitamin D3 receptor (Homo sapiens) (UniProt P11473); test: qHTS assay to identify small molecule antagonists of the vitamin D receptor (VDR) signaling pathway (AID 743223; active means well fitted inhibition curve with a large enough effect in the signal ratio in the repeat runs, not every such curve was filed as active; the % refers to the signal ratio; further: on the % scale 0 is the no-effect control and ±100 the full control effect)
Summary of the method: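 Agonist 1alpha,25-dihydroxyvitamin D3 (3 nM in well) was added with each compound to VDR-bla cells preincubated 4 h. Cells stood 16 h at 37C, then FRET substrate 2 h at room temperature; fluorescence intensity recorded.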

[19] = target: Bile acid receptor (Homo sapiens) (UniProt Q96RI1); test: qHTS assay to identify small molecule agonists of the farnesoid-X-receptor (FXR) signaling pathway (AID 743220; active means well fitted activation curve with a large enough effect in the signal ratio in the repeat runs, not every such curve was filed as active; the % refers to the signal ratio; further: on the % scale 0 is the no-effect control and ±100 the full control effect)
Summary of the method: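 FXR-UAS-bla HEK 293T cells carrying a UAS-driven beta-lactamase reporter were plated for 5 h at 37C/5% CO2, then exposed to DMSO-dissolved Tox21 10K compounds for 16 h at 37C. A LiveBLAzer B/G FRET substrate was loaded for 2 h at room temperature before fluorescence reading.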

[20] = target: Bile acid receptor (Homo sapiens) (UniProt Q96RI1); test: qHTS assay to identify small molecule antagonists of the farnesoid-X-receptor (FXR) signaling pathway (AID 743217; active means well fitted inhibition curve with a large enough effect in the signal ratio in the repeat runs, not every such curve was filed as active; the % refers to the signal ratio; further: on the % scale 0 is the no-effect control and ±100 the full control effect)
Summary of the method: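 Quantitative HTS, beta-lactamase reporter format: FXR-UAS-bla HEK 293T cells co-treated 16 h at 37 °C with compounds and 50 uM final chenodeoxycholic acid, then read by B/G FRET fluorescence.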

Bile acid receptor (Homo sapiens), sequence (Q96RI1 whole entry, looked up): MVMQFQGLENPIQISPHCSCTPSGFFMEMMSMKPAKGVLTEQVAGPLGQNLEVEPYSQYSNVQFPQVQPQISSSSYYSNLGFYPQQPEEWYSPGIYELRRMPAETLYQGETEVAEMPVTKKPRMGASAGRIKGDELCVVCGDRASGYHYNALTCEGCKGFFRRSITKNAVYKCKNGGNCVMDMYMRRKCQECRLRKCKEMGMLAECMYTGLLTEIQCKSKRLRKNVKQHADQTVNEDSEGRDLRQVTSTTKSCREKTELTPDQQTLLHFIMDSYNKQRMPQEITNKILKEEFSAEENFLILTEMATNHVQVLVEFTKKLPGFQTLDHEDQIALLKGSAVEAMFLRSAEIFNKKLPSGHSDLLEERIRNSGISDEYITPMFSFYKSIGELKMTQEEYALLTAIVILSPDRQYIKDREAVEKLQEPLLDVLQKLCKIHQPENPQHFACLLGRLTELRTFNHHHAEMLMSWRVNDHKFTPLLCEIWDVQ
Vitamin D3 receptor (Homo sapiens), sequence (P11473 whole entry, looked up): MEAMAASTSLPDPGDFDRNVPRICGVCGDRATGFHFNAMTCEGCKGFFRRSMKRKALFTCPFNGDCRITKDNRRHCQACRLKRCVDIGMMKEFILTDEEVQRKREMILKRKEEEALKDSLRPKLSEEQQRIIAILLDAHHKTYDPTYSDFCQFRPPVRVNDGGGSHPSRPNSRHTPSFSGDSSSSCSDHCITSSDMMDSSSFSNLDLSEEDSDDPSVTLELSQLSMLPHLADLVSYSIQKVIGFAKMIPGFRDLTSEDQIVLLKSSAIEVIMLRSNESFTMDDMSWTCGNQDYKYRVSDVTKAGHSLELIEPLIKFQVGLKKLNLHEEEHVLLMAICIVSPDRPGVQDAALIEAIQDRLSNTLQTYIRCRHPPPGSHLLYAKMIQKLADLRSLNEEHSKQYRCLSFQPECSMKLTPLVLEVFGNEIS
Peroxisome proliferator-activated receptor delta (Homo sapiens), sequence (Q03181 whole entry, looked up): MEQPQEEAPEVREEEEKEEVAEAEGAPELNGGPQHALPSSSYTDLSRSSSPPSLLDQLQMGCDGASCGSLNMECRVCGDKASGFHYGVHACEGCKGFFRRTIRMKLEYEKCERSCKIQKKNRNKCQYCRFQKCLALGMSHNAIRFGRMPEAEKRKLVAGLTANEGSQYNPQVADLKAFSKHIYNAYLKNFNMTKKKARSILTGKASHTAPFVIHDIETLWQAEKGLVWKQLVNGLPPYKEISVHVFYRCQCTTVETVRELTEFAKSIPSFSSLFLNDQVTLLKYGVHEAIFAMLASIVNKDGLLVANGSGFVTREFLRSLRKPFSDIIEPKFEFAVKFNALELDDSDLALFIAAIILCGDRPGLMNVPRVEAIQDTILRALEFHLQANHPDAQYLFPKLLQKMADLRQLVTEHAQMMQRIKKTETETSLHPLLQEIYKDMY
Retinoic acid receptor RXR-alpha (Homo sapiens), sequence (P19793 whole entry, looked up): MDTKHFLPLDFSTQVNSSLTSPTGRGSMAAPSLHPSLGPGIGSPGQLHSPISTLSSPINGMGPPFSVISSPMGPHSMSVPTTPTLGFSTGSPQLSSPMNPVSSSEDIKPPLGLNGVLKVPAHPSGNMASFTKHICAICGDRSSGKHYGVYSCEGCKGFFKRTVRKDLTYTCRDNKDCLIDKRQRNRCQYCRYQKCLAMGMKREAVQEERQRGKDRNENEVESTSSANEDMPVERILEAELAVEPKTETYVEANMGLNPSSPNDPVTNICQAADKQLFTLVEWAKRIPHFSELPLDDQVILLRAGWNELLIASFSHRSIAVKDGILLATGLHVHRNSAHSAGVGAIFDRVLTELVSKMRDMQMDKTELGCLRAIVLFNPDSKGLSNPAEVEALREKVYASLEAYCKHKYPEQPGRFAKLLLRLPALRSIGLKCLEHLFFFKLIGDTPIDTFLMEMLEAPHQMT

COc1cc(C(=S)N2CCOCC2)ccc1O
inactive: Potency [1] | Potency [2] | Potency [3] | Potency [4] | Potency [5] | Potency [6] | Potency [7] | outcome [8] | Potency [9] | Potency [10] | Potency [11] | Potency [12] | Potency [13] | Potency [14]

O=Cc1ccc(Cl)cc1
inactive: Potency [1] | Potency [2] | Potency [15] | Potency [3] | Potency [16] | Potency [4] | Potency [17] | Potency [18] | Potency [6] | Potency [7] | outcome [8] | Potency [9] | Potency [10] | Potency [11] | Potency [12] | Potency [13] | Potency [14]

CO[Si](OC)(OC)c1ccccc1
inactive: Potency [1] | Potency [2] | Potency [15] | Potency [3] | Potency [16] | Potency [4] | Potency [18] | Potency [5] | Potency [6] | Potency [7] | outcome [8] | Potency [9] | Potency [10] | Potency [11] | Potency [12] | Potency [13] | Potency [14]

CCCC(=O)c1ccccc1
inactive: Potency [1] | Potency [2] | Potency [3] | Potency [16] | Potency [4] | Potency [17] | Potency [18] | Potency [5] | Potency [6] | Potency [7] | outcome [8] | Potency [9] | Potency [10] | Potency [11] | Potency [12] | Potency [13] | Potency [14]

O=C(O)CP(=O)(O)O
inactive: Potency [1] | Potency [2] | Potency [16] | Potency [4] | Potency [18] | Potency [6] | Potency [7] | outcome [8] | Potency [9] | Potency [10] | Potency [11] | Potency [12] | Potency [13] | Potency [14]

C=CS(=O)(=O)O
inactive: Potency [1] | Potency [2] | Potency [15] | Potency [3] | Potency [16] | Potency [19] | Potency [4] | Potency [17] | Potency [5] | Potency [6] | Potency [7] | outcome [8] | Potency [9] | Potency [10] | Potency [11] | Potency [12] | Potency [13] | Potency [14]

c1ccc2n[nH]nc2c1
inactive: Potency [1] | Potency [2] | Potency [3] | Potency [16] | Potency [4] | Potency [6] | Potency [7] | outcome [8] | Potency [9] | Potency [10] | Potency [11] | Potency [12] | Potency [13] | Potency [14]

CCOC(=O)C(C)C(C)=O (stereo unspecified)
inactive: Potency [1] | Potency [2] | Potency [3] | Potency [16] | Potency [4] | Potency [5] | Potency [6] | Potency [7] | outcome [8] | Potency [9] | Potency [10] | Potency [11] | Potency [12] | Potency [13] | Potency [14]

CCCCN(CCO)CCCC
inactive: Potency [1] | Potency [2] | Potency [15] | Potency [3] | Potency [16] | Potency [19] | Potency [4] | Potency [17] | Potency [18] | Potency [5] | Potency [6] | Potency [7] | outcome [8] | Potency [9] | Potency [10] | Potency [11] | Potency [12] | Potency [13] | Potency [14]

CCn1cc(C(=O)O)c(=O)c2cc(F)c(N3CCNC(C)C3)c(F)c21 (stereo unspecified)
inactive: Potency [1] | Potency [2] | Potency [15] | Potency [3] | Potency [16] | Potency [4] | Potency [5] | Potency [6] | Potency [7] | outcome [8] | Potency [9] | Potency [10] | Potency [11] | Potency [12] | Potency [13] | Potency [14]

NC(Cc1ccc(Cl)cc1)C(=O)O (stereo unspecified)
inactive: activity change, negative = cytotoxicity [1] 4.79% [at 0.55 µM] | activation [2] 2.85% [at 0.55 µM] | viability change, negative = cytotoxic [15] 1.71% [at 0.575 µM] | ratio activity, negative = inhibition [3] 5.74% [at 0.575 µM] | activity change, negative = inhibition [20] 10.5% [at 0.55 µM] | viability change, negative = cytotoxic [16] 0.639% [at 0.55 µM] | activation [19] 2.17% [at 0.55 µM] | activity change, negative = cytotoxicity [4] 5.76% [at 0.55 µM] | activation [17] 0.21% [at 0.554 µM] | activity change, negative = cytotoxicity [5] 2.72% [at 0.55 µM] | viability change, negative = cytotoxic [6] -8.18% [at 0.628 µM] | activity, negative = cytotoxic [7] 8.56% [at 0.628 µM] | activation [8] 2.37% [at 0.628 µM] | activity change, negative = cytotoxicity [9] 3.91% [at 0.628 µM] | activity, negative = cytotoxicity [10] 3.35% [at 0.349 µM] | activity change, negative = inhibition [11] 14.9% [at 0.35 µM] | viability change, negative = cytotoxic [12] -2.41% [at 0.29 µM] | activation [13] -0.248% [at 0.29 µM] | activation [14] -0.301% [at 0.29 µM]

CC(C)(C)NCC(O)COc1ccccc1OCC1CCCO1 (stereo unspecified)
inactive: Potency [1] | Potency [2] | Potency [3] | Potency [16] | Potency [19] | Potency [4] | Potency [5] | Potency [6] | Potency [7] | outcome [8] | Potency [9] | Potency [10] | Potency [11] | Potency [12] | Potency [13] | Potency [14]

CCC(=O)/C=C/C1C(C)=CCCC1(C)C (stereo unspecified)
inactive: Potency [1] | Potency [2] | Potency [15] | Potency [3] | Potency [16] | Potency [19] | Potency [4] | Potency [17] | Potency [6] | Potency [7] | outcome [8] | Potency [9] | Potency [10] | Potency [11] | Potency [12] | Potency [13] | Potency [14]

C1COC(NC(C2CC2)C2CC2)=N1
inactive: Potency [1] | Potency [2] | Potency [15] | Potency [3] | Potency [16] | Potency [4] | Potency [5] | Potency [6] | Potency [7] | outcome [8] | Potency [9] | Potency [10] | Potency [11] | Potency [12] | Potency [13] | Potency [14]

[Cl][In]([Cl])[Cl]
inactive: Potency [1] | Potency [2] | Potency [15] | Potency [3] | Potency [16] | Potency [4] | Potency [17] | Potency [5] | Potency [6] | Potency [7] | outcome [8] | Potency [9] | Potency [10] | Potency [11] | Potency [12] | Potency [13] | Potency [14]
